HP1b chromo inh: inhibitors of HP1-beta chromodomain binding to methylated histone tails; P83916; Potency, µM (highest dose often 114 µM), most hits filed as inhibitors; 390,000 compounds, 0.56% hits; AlphaScreen HP1-beta / biotin-H3K9me3 peptide binding; note: nearly all actives have a fitted effect of over 70% in size
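Compound inhibition of the preformed complex between 50 nM HP1-beta and 50 nM biotinylated H3K9me3 peptide was read by AlphaScreen. Buffer was PBS pH 7.4 with 0.01% Tween-20. Incubations ran 30 min at room temperature, with 10 ug/mL donor/acceptor beads.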
L3MBTL1 block: L3MBTL1 (human) inhibition; Q9Y468; AlphaScreen L3MBTL1–H3K9me1 peptide binding; Potency, µM (series often up to 57.1 µM), usual class: inhibitors; 230,000 compounds, 0.66% hits; note: nearly all actives have a fitted effect of over 60% in size
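AlphaScreen proximity signal between nickel-chelate acceptor and streptavidin donor beads (final 10 ug/mL) reports binding of 50 nM L3MBTL1 to 75 nM biotin-H3 K9me1 peptide; complex incubated with compounds 30 min at room temperature; cefsulodin titration as control.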
PLK1 PBD block: inhibitors of human PLK1 polo-box domain binding; P53350; Plk1 PBD binding of FITC phosphopeptide, fluorescence polarization; Potency, µM, most hits filed as inhibitors; 360,000 compounds, 2.8% hits; AID 720504; note: series mostly up to about 57 µM; nearly all actives have a fitted effect of over 65% in size
Target sequence (P53350 whole entry, looked up, the tested form may be a part): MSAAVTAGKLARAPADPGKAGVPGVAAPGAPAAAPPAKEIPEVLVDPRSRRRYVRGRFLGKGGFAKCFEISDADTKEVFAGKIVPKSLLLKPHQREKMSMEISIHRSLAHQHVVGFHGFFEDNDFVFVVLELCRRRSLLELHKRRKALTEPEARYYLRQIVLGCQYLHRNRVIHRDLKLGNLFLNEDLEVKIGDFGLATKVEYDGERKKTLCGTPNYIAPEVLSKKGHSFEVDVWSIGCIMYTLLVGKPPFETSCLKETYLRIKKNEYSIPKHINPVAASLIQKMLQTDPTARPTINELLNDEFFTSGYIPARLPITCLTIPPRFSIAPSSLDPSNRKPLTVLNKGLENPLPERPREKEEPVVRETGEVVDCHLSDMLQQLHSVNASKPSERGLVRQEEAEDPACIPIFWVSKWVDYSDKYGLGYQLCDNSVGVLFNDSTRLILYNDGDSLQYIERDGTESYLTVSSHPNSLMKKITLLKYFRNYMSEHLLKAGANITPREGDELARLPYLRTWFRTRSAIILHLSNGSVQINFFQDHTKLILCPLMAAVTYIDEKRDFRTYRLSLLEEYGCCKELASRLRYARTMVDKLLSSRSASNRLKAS
BAZ2B block: inhibitors of human BAZ2B bromodomain. Q9UIF8. AlphaScreen BAZ2B-H3K14Ac peptide displacement. Potency, µM (titrated, usually from 114 µM), actives largely listed as inhibitors. 360,000 compounds, 4.4% hits. AID 504333; note: nearly all actives have a fitted effect of over 60% in size
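Compounds, titrated to a top concentration of 110 uM, were incubated 30 min at room temperature with preformed BAZ2B/acetyl-K14 H3 peptide complex (50 nM each). Proximity signal was measured by AlphaScreen after 20 min with beads.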
JMJD2A Tudor inh: blocks the human JMJD2A Tudor domain; O75164; AlphaScreen JMJD2A-Tudor / H3K4me3 peptide binding; Potency, µM (highest dose often 114 µM), hits mostly inhibitors; 390,000 compounds, 4.4% hits; note: nearly all actives have a fitted effect of over 50% in size
VDR inhibitor: inhibitors of human vitamin D receptor; VDR-SRC2-3 peptide fluorescence polarization, 2 h; Potency, µM, actives largely listed as inhibitors; 400,000 compounds, 0.93% hits
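After 23 nl compound addition and a short centrifugation, plates sat for 2 hours at ambient temperature; polarization of fluorescence then indicated loss of VDR binding to peptide SRC2-3.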
Hits are given with their value; . = inactive; ? = inconclusive; / = no result shown; ! = not active in a repeat; [ ] = remark or other dose. A selection: hits, their analogues and other compounds. The true share with any hit is near 6.9%. Calls come from the whole dose curve; as a rule, active = well fitted curve in the direction sought with a large enough effect; inconclusive = small, poorly fitted or top-dose-only effect, or another doubt; inactive = no such curve, though single readings can be large; an effect the other way counts as inactive or inconclusive.

SMILES	HP1b chromo inh	L3MBTL1 block	PLK1 PBD block	BAZ2B block	JMJD2A Tudor inh	VDR inhibitor
CCCOCCN(C(=O)CCl)c1c(CC)cccc1CC	/	/	/	/	/	.
Oc1cc2c(cc1CN1CCN(c3ccccc3F)CC1)OCO2	71µM	/	.	?	40µM	.
O=C(NC(O)C(Cl)(Cl)Cl)NC(O)C(Cl)(Cl)Cl (configuration not stated)	/	/	/	/	/	.
COC(=O)/C=C/C(=O)N[C@@H]1CC[C@@]2(O)[C@H]3Cc4ccc(O)c5c4[C@@]2(CCN3CC2CC2)[C@H]1O5	/	/	/	/	/	.
COc1ccc(CN2C(=O)NC(=O)/C(=C\c3cccc(OC)c3OC)C2=O)cc1	.	/	30µM	?	56µM	?
CC(Cc1ccc(C(C)(C)C)cc1)CN1CCCCC1 (configuration not stated)	/	/	/	/	/	.
CC1=C(C(=O)O)N2C(=O)[C@@H](NC(=O)CCCC(=O)O)[C@H]2SC1	.	.	.	.	.	.
Fc1ccc(CCNCc2ccccc2Cl)cc1	.	/	.	.	.	.
COc1ccc(-c2nc3ccccc3c(=O)n2-c2ccc(OC)cc2)cc1	.	.	.	.	.	.
Oc1ccc(CC2CC3CCN2CC3)cc1O (configuration not stated)	.	.	.	.	28µM	.
COc1ccc(CCNCc2c(OC)ccc3ccccc23)cc1	?	/	.	35.5µM	22.4µM	.
Cc1cccc(N2CCN(Cc3ccc4c(c3)OCO4)CC2)c1C	?	.	.	50µM	28µM	.
O=C1C=CC[C@@H]2[C@H]3CCCN4CCC[C@@H](CN12)[C@@H]34	/	/	/	/	/	.
O=C(Nc1ccc(OC(=O)N2CCCC2)cc1)N1CCOCC1	.	.	.	.	.	.
NC(N)=NCCCCCCCCCCN=C(N)N	/	/	/	/	/	.
CCOC(=O)Cn1cc(C=C2C(=O)N(C)C(=O)N(C)C2=O)c2ccccc21	.	/	?	.	.	.
C[n+]1c2cc(N)ccc2cc2ccc(N)cc21	.	/	0.67µM	/	?	25µM!
COC(=O)C1=C(c2cc3ccccc3o2)C[C@@H]2CC[C@H]1N2C(=O)NCCNC(C)=O	.	/	.	/	.	.
CCOC(=O)[C@]12Cc3ccc(C)cc3[C@H]1N(C1CCCCC1)C(=O)c1cc(OC)ccc12	/	/	4.23µM	/	/	/
CCOC(=O)[C@]12Cc3c(cc(OC)c(OC)c3OC)[C@H]1N(C1CCCCC1)C(=O)c1ccccc12	/	/	9.47µM	/	/	/
CN1[C@H](CC(=O)c2ccccc2)CCC[C@H]1C[C@H](O)c1ccccc1	/	/	/	/	/	.
COc1cc(N2CCOCC2)ccc1/C=C1\C(=O)NC(=O)N(Cc2cccs2)C1=O	.	/	?	.	.	.
C/C(=C\c1csc(C)n1)[C@@H]1C[C@@H]2O[C@]2(C)CCC[C@H](C)[C@H](O)[C@@H](C)C(=O)C(C)(C)[C@@H](O)CC(=O)O1	/	/	/	/	/	.
COc1ccc(CCNCc2ccccc2)cc1	?	/	.	25.1µM	7.08µM	.
c1ccc(N2CC[C@@]3(CCCNC3)C2)cc1	/	/	/	/	/	50.1µM
SMILES	HP1b chromo inh	L3MBTL1 block	PLK1 PBD block	BAZ2B block	JMJD2A Tudor inh	VDR inhibitor
CC(C)(C)c1ccc(O)c(N=Cc2c(O)ccc3ccccc23)c1	.	.	.	40µM	?	.
COc1ccccc1N1CCN(Cc2cccc(Br)c2)CC1	?	.	.	50µM	13µM	.
CCCCOc1ccc(C(C)=O)cc1Cc1c(O)[nH]c(=S)[nH]c1=O	.	.[2.29 µM]	?	.	.	?
CC12CCCCC1(O)[N+](=O)C1=C(CCCC1)N2[O-] (configuration not stated)	.	.	.	?	.	.
Clc1ccc(C(c2ccc(Cl)cc2)n2cc[n+](CC(OCc3ccc(Cl)cc3Cl)c3ccc(Cl)cc3Cl)c2)cc1 (configuration not stated)	.	.	.	.	50.1µM	.
O=C(Cc1ccccc1)N1CCN(CC2CC3C=CC2C3)CC1 (configuration not stated)	50µM	.	.	32µM	4.5µM	.
CC12CCC3C(=CCc4cc(O)ccc43)C1CCC2=O (configuration not stated)	/	/	/	/	/	.
CCn1cc(C(=O)NCc2ccccc2)c2ccccc21	.	.	.	.	.	.
Cc1cccc(N=Nc2ccc(N(C)C)cc2)c1	11µM	/	.	7.1µM	14µM	.
NC(=O)CF	/	/	/	/	/	.
Cc1ccc(/C=C2/C(=O)NC(=O)N(Cc3ccc(F)cc3)C2=O)o1	/	/	/	.	/	/
Nc1c2c(nc3sc4c(c13)CCCC4)CCCCC2	.	.	.	.	79.4µM	.
CC(C)CCNC(=O)CNC(=O)[C@@H](C)NC(=O)[C@@H](N)Cc1ccc(O)cc1	/	/	/	/	/	.
C=CCN1C(=O)/C(=C/c2ccc3c(c2)CCCN3CCC)C(=O)NC1=S	?	.	.	45µM	56µM	?
CSc1cccc(NC(=O)C2CCN(C(=O)c3cnn(-c4ccccc4)c3-n3cccc3)CC2)c1	.	/	/	?	.	.
O=C1Nc2cc(Cl)c(Cl)cc2N2CCNC[C@H]12	/	/	/	/	/	25.1µM
Cc1cccc(N2C(=O)NC(=O)/C(=C\c3cccn3-c3ccc(Cl)cc3)C2=O)c1	.	.	0.53µM	.	.	.
O=C(CCS(=O)(=O)c1ccccc1)Nc1nnc(-c2ccco2)o1	.	/	.	50.1µM	25.1µM	.
CN(Cc1ccccc1)C(=O)c1ccc(NC(=O)C2CCN(C(=O)OC(C)(C)C)CC2)cc1	.	.	30µM	/	?	.
CN1C(=O)C(=Cc2coc3ccccc3c2=O)C(=O)N(C)C1=O	.	.	18.9µM	.	.	?
CC1O[C@@H](OC2CC[C@@]3(C=O)C4CC[C@]5(C)C(C6=CC(=O)OC6)CC[C@@]5(O)C4CC[C@]3(O)C2)C(O)C(O)C1O (some centres not stated)	/	/	/	/	/	.
Cc1ccc(S(=O)(=O)N(CC(=O)NCCSc2ccc(Cl)cc2)c2ccccc2C)cc1	.	/	/	.	.	.
COc1ccc(OCc2nnc(SCC(=O)NCC3CCCO3)n2N)cc1 (configuration not stated)	?	.	16.8µM	/	.	?
CCOc1ccc2cc(C#N)c(=O)oc2c1	/	/	/	/	/	.
Cc1cc(C=C2C(=O)N(C)C(=O)N(C)C2=O)c(C)n1-c1ccccc1	.	/	.	.	.	.
O=C(Oc1ccccc1)N1CCC2(CC1)CCN(C(c1ccccc1)c1ccccc1)CC2	/	/	/	/	/	.

Screening results (PubChem BioAssay)
